Compound activity deposited in PubChem BioAssay by National Center for Advancing Translational Sciences (NCATS).
A350 fluor: qHTS Assay for Spectroscopic Profiling in A350 Spectral Region; max dye-equivalent concentration, M; Compound autofluorescence, 340/450 nm, Alexa 350 dye-equivalents; stronger effect = higher value; 59,000 compounds, 11% hits; in the data active = max dye-equivalent concentration above about 10 nM; inconclusive = mostly about 1.1 nM to 9.6 nM
CRE-bla Fsk: Cell signaling CRE-BLA (Fsk stim) | Potency, µM (series often up to 38.2 µM), without a hit: top-dose activity change, negative = inhibition, actives largely listed as activators | 71,000 compounds, 2.5% hits | CHO CRE-bla reporter (cAMP response element driving beta-lactamase), forskolin EC10, beta-lactamase ratio; active = well fitted activation curve with a large enough effect in the signal ratio, with a control signal flat, not every such curve was filed as active; inconclusive = small, poorly fitted or top-dose-only effect, or effect the other way, or a change in a side signal; the % refers to the signal ratio; also: potency is read from the fitted curve at half-maximal effect; % of control where 0% means no effect
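Forskolin analogue NKH 477 at EC10 stimulated CRE-driven beta-lactamase in CHO cells alongside compound dilution series. Beta-lactamase was measured with CCF4, excitation 405 nm, emission ratio 460/530 nm.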
HADH2 inhib: qHTS Assay for Inhibitors of HADH2 (Hydroxyacyl-Coenzyme A Dehydrogenase, Type II). Potency, µM (top dose mostly 57.1 µM), inactives show at the highest dose activity change, negative = inhibition, actives largely listed as inhibitors. recombinant HADH2, NADH fluorescence, beta-hydroxybutyryl-CoA. 3-hydroxyacyl-CoA dehydrogenase type-2 (Homo sapiens), Q99714. 73,000 compounds, 3.4% hits. AID 886, 2007; also: potency is read from the fitted curve at half-maximal effect; % is scaled to controls: 0 for no effect and ±100 for the full control effect; nearly all actives have a fitted effect of over 60% in size
Target sequence (Q99714 whole entry, looked up, one chain of several): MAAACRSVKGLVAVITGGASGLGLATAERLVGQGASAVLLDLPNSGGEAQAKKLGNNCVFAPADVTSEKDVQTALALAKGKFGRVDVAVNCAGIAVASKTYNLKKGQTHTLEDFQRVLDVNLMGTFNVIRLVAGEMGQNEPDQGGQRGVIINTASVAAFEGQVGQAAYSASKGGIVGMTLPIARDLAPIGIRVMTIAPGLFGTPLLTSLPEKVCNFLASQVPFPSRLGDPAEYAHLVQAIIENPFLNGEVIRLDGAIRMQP
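Activity measured as NADH fluorescence gain (360/450 nm), taken as the change between first and last reads of a 4-min kinetic run. Conditions: pH 9.0 Tris buffer, 20 nM E. coli-expressed His-tagged enzyme, 1 mM NAD+, 90 uM beta-hydroxybutyryl-CoA; 15-min compound preincubation.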
AID923: qHTS Assay for Allosteric/Competitive Inhibitors of Caspase-1: Spectroscopic Profiling in AFC Spectral Region. compound fluorescence, AFC spectral region (405/520 nm). Potency, µM (titrated, usually from 57.5 µM), for the others: at the top dose fluorescence increase, usual class: activators. 75,000 compounds, 1.1% hits. AID 923, 2007; also: potency is read from the fitted curve at half-maximal effect; 0% is about no effect
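Baseline compound fluorescence (AFC region, 405 nm ex/520 nm em) taken from the intercept of kinetic reads with 50 nM caspase-1 and 5 uM Ac-WEHD-AFC; normalized to an on-plate AFC standard curve; compounds titrated up to 57 uM.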
4-MU autofl: qHTS Assay for Spectroscopic Profiling in 4-MU Spectral Region; compound autofluorescence, 340/450 nm, 4-MU equivalents; stronger effect = higher value; max dye-equivalent concentration, M; 59,000 compounds, 11% hits; AID 589, 2007; in the data active = max dye-equivalent concentration above about 10 nM; inconclusive = mostly about 1.1 nM to 9.6 nM
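Intrinsic fluorescence at 340/450 nm (ex/em) was read after 15 min at room temperature in pH 8.0, 100 mM Tris. Each compound concentration expressed as 4-MU-equivalent concentration from a six-point 4-MU standard series on each plate.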
HSD17B inh: qHTS Assay for Inhibitors of HSD17B4, hydroxysteroid (17-beta) dehydrogenase 4; recombinant HSD17B10, NADH fluorescence kinetic; Potency, µM (doses to about 57.1 µM), for inactives: at the top dose activity change, negative = inhibition, usual class: inhibitors; 3-hydroxyacyl-CoA dehydrogenase type-2 (Homo sapiens), Q99714; 75,000 compounds, 7.6% hits;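 also: the protocol describes HADH2 (HSD17B10) and not the HSD17B4 of the title; potency is read from the fitted curve at half-maximal effect; % is scaled to controls: 0 for no effect and ±100 for the full control effect; nearly all actives have a fitted effect of over 70% in size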
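Enzyme plus compound, 15 min room temperature; substrate mix added (NAD+ 1 mM, beta-hydroxybutyryl-CoA 90 uM final); plates read kinetically for NADH fluorescence. HADH2 was His-tagged, E. coli-derived, 20 nM.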
* marks the source's active call; other numbers are inactive results; i = inactive; ? = inconclusive; . = no result shown; [ ] = another dose, or the depositor's remark. Rows were chosen to be rich in hits. Some 14% of all compounds tested hit in one or more screens of this group. Unless noted, calls follow the shape of the dose curve; as a rule, active = well fitted curve in the direction sought with a large enough effect; inconclusive = small, poorly fitted or top-dose-only effect, or another doubt; inactive = no such curve, though single readings can be large; an effect the other way counts as inactive or inconclusive.

SMILES	A350 fluor	CRE-bla Fsk	HADH2 inhib	AID923	4-MU autofl	HSD17B inh
COc1cccc2[nH]c3c(N4CCCC(C)C4)ncnc3c12 (stereo not given)	3.77e-08M*	?	-12.6%	-0.5%	2.98e-08M*	20µM*
O=C1OC(Nc2ccc3c(c2)OCO3)c2ccccc21 (stereo not given)	i	?	25.1µM*	0.4%	i	-10.4%
CCOC(=O)CSc1nnc(-c2ccc(S(=O)(=O)N3CCOCC3)cc2)n1-c1ccccc1	i	11.8%	-21.1%	-0.4%	i	20µM*
C[C@@]12CC[C@@H]3[C@H](CCC4=CC(=O)CC[C@]43C)[C@@H]1CC[C@@H]2C(=O)Cn1cnc2c(=S)nc[nH]c21	i	-4.9%[7.6 µM]	-15.4%[11.4 µM]	1.2%[11.5 µM]	i	3.1%[11.4 µM]
CCCCNC(=O)OCCNC(=O)NC	i	-2.4%	-1.4%	0.9%	i	12.8%
CN1CCN(c2nc(-c3cccs3)cc(C(F)(F)F)n2)CC1	1.16e-08M*	6.3%	3.4%	-0.4%	1.15e-08M*	-2.4%
N[C@@H](C(=O)O)[C@@H]1C[C@H]1C(=O)O	i	0.9%	-6.8%	.	i	.
Cc1[nH]c2ccccc2c1C(=O)CN1CCCCC1C (stereo not given)	i	?	-2.3%	1.6%	i	6.2%
Cn1cnnc1SCC(=O)N1CCC(Cc2ccccc2)CC1	i	-7.3%	11.1%	0.0%	i	9.5%
Cn1nc(-c2ccc(Cl)cc2)c2cc(C(=O)N3CCCC3)sc21	.	0.7%	-7.0%	-0.4%	.	-7.9%
Cc1sc2nc(SCc3nnc(-c4cccs4)o3)n(C3CCCC3)c(=O)c2c1C	i	?	3.0%	-0.7%	i	3.5%
COc1ccc2[nH]c(C(=O)O)c(CCC(=O)O)c2c1	i	1.8%	25.1µM*	-2.6%	i	20µM*
C#CCOc1ccc2c(C)cc(=O)oc2c1	i	-5.2%	3.4%	-0.4%	i	2.6%
CCOCC(=O)Nc1c(C(=O)Nc2ccccc2OC)oc2ccccc12	7.75e-07M*	12.5%	7.94µM*	0.3%	8.46e-07M*	12.6µM*
O=C(Oc1cccc(N2C(=O)CCC2=O)c1)C1CC(=O)N(c2ccc(F)cc2)C1 (stereo not given)	i	?	-7.8%	-2.8%	i	-4.6%
COc1ccc(NC(=O)c2oc3ccccc3c2NC(=O)COc2ccccc2OC)c(OC)c1	8.46e-08M*	3.5%	11.0%	-1.3%	8.18e-08M*	-93.6%
Cc1ccc(-c2ccc(=O)n(CC(=O)N3CCN(c4cccc(C)c4)C(C)C3)n2)cc1 (stereo not given)	i	-14.6%	-0.7%	-2.2%	i	0.1%
CSCC[C@H](NC(=O)NCc1ccccc1F)C(=O)O	?	-18.6%	14.8%	1.1%	1.03e-08M*	-26.0%
Cc1ccc2cc(C(c3nnnn3CC3CCCO3)N3CCc4ccccc4C3)c(=O)[nH]c2c1 (stereo not given)	?	-6.7%	4.1%	9.2%	?	-6.1%
CCOc1ccc(/C=N/n2cnnc2)cc1	.	6.6%	-7.7%	-0.4%	.	-1.1%
NC(=O)Nn1c(CCC(=O)O)ccc1-c1ccc(Br)cc1	3.05e-08M*	-1.7%	-15.4%	2.0%	2.88e-08M*	?
O=C(O)C1(O)C[C@H](O)C(O)[C@@H](O)C1 (stereo not given in full)	.	.	.	-0.9%	.	22.0%
Cc1cc2ccccc2n1CCNC(=O)COc1ccccc1	.	10µM*	-4.8%	2.9%	.	8.3%
Cc1nc2ccccc2c2oc(C(=O)NCc3ccccn3)cc12	i	?	0.9%	-0.6%	i	25.1µM*
Cc1nc(N2CCOCC2)c2nc(-c3ccccc3)n(CCN3CCOCC3)c2n1	.	5.8%	7.0%	-1.6%	.	25.1µM*
SMILES	A350 fluor	CRE-bla Fsk	HADH2 inhib	AID923	4-MU autofl	HSD17B inh
O=c1[nH]c2cc3c(cc2cc1CN(CC1CCCO1)S(=O)(=O)c1ccc(Cl)cc1)OCCO3 (stereo not given)	1.03e-07M*	-1.2%	0.8%	10.4%	1.14e-07M*	12.6µM*
Cc1ccc2c(C(=O)CN3CCCCC3CCO)c(C)[nH]c2c1 (stereo not given)	i	5.8%	4.1%	0.9%	i	-13.6%
O=C1c2ccccc2CC1Sc1nnc(-c2ccncc2)o1 (stereo not given)	1.35e-07M*	?	?	7.2%	1.11e-07M*	-25.6%
Cc1nc2ccc(Cl)cc2[nH]1	.	-11.8%	-0.1%	1.5%	.	4.6%
CC(O)CCCCCCC/C=C/C=C/C(N)=O (stereo not given)	.	.	1.2%[11.4 µM]	1.5%[11.5 µM]	.	1.5%[11.4 µM]
CCOc1ccc(C(=O)Nc2c(C(N)=O)oc3ccccc23)cc1	i	8.9%	-28.9%	0.4%	i	24.2%
Cc1sc2nc(C(C)C)nc(SCC(=O)NCc3ccco3)c2c1C	i	?	?	0.1%	i	-16.5%
CC1(C)CC(=O)c2cc(C(=O)N3CCCCC3)c(=O)n(-c3ccc(Cl)cc3)c2C1	i	-12.1%	3.5%	-2.5%	i	6.8%
CC(=O)Nc1cccc(NS(=O)(=O)Cc2ccc(Cl)cc2)c1	i	-9.5%	0.4%	0.7%	i	1.3%
CCOC(=O)C1=C(C)Nc2nc3ccccc3n2C1c1ccncc1 (stereo not given)	1.67e-08M*	3.1%	-3.1%	0.1%	1.43e-08M*	9.9%
Cc1ocnc1C(=O)Nc1ccc(Cl)cc1	1.96e-08M*	-18.9%	5.0%	1.6%	1.9e-08M*	-22.9%
COc1ccc(-c2cc(C(F)(F)F)nc(N3CCCCCC3)n2)cc1	5.68e-08M*	24.7%	-12.3%	1.2%	6.61e-08M*	31.6µM*
NC(=O)CSc1ccc(Br)cc1	i	-7.7%	-20.0%	-1.1%	i	4.5%
O=c1c(-c2ccccc2)c(O)c2cccc3c2n1CCC3	i	-1.4%	?	3.0%	i	-3.9%
Nc1nc(-c2ccccc2)cc(N2CCCCC2)n1	4.39e-08M*	?	?	0.9%	2.37e-08M*	-26.8%
CCn1c(=O)c2c(nc3n2CC(C)CN3CCc2ccccc2)n(C)c1=O (stereo not given)	i	6.31µM*	-5.6%	0.0%	i	2.9%
COc1ccccc1CN1C(=O)CCC1(C)C(=O)NCc1cccnc1 (stereo not given)	1.26e-08M*	?	11.4%	1.1%	1.24e-08M*	-0.7%
